# Measurements as given in PubChem BioAssay (EPA / NIEHS).
# Active and inactive are the calls of the source. How the source made its calls: active means hit-call score of the fitted dose curve at least 0.9, where 1 is the maximum; inactive means score below 0.9.
# Read-out: Interleukin-1 alpha (IL1a), IL1A (gene 3552)
# Assay: BSK_KF3CT_IL1a: BioMAP Diversity Plus: KF3CT Assay for Interleukin-1 alpha (IL1a) Biomarker Activity (AID 2283070)
# Settings: primary human keratinocytes with fibroblasts; actives raise or lower the signal
# Procedure: BSK_KF3CT is a cell-based, multiplexed-readout assay that uses keratinocytes and foreskin fibroblasts, a human skin primary cell co-culture, with measurements taken at 24 hours after chemical dosing in a 96-well plate.BSK_KF3CT_IL1a is an assay component measured in the BSK_KF3CT assay. It measures IL-1a antibody related to regulation of gene expression using ELISA technology.Data from the assay component BSK_KF3CT_IL1a was analyzed into 1 assay endpoint. This assay endpoint, BSK_KF3CT_IL1a, was analyzed with bidirectional fitting relative to DMSO as the negative control and baseline of activity. Using a type of binding reporter, gain or loss-of-signal activity can be used to understand changes in the signaling as they relate to the gene IL1A. Furthermore, this assay endpoint can be referred to as a primary readout, because this assay has produced multiple assay endpoints where this one serves a signaling function. To generalize the intended target to other relatable targets, this assay endpoint is annotated to the cytokine intended target family, where the subfamily is interleukins.
# The levels of cell surface (or secreted, indicated by the prefix "s") biomarker endpoints were measured by ELISA. Overt cytotoxicity to cells in confluent adherent cultures (all systems other than the BT system) was assessed by measuring total protein levels using sulforhodamine B (SRB) staining in parallel cultures at the time of biomarker measurements, indicated as SRB endpoints. For proliferation assays for adherent cell types, individual cell types are cultured at sub-confluence and relative cell numbers quantified by SRB staining at time points optimized for each system (48 h: 3C and CASM3C systems; 72 h: BT and HDF3CGF systems; 96 h: SAg system). SRB was performed by staining cells with 0.1% SRB after fixation with 10% TCA and reading wells at 560 nm.Viability and proliferation of PBMC (T cells) was quantified by Alamar Blue reduction for the SAg and BT systems. For PBMC viability (referred to as PBMC Cytotoxicity within the assay endpoint names), cells were plated (75,000/well in a 96-well plate) and then chemical samples added for 1 h before addition of activators, SEB and TSST-1 (20 ng/mL final concentration each). Cells were incubated for 90 h. Then, Alamar Blue (20 uL/well) (Invitrogen, Cat DAL1100) was added for 6 h, and the plates were read with a fluorescence microplate reader at 546/580 nm (excitation/emission). For PBMC proliferation, cells were plated and activated as above but incubated for only 16 h prior to addition of Alamar Blue. Plates were read after 6 h.
SMILES,outcome,AC50
CO[C@H]1/C=C/O[C@@]2(C)Oc3c(C)c(O)c4c(O)c(c(/C=N/N5CCN(C)CC5)c(O)c4c3C2=O)NC(=O)/C(C)=C\C=C\[C@H](C)[C@H](O)[C@@H](C)[C@@H](O)[C@@H](C)[C@H](OC(C)=O)[C@@H]1C,inactive,
O=C1O[C@H]([C@@H](O)CO)C(O)=C1O,inactive,
CCCOC(=O)c1cc(O)c(O)c(O)c1,inactive,
CCCCCCCCOC(=O)c1cc(O)c(O)c(O)c1,,25.5 µM (active)
c1ccc2ccccc2c1,inactive,
CC(C)(C)c1csc(-c2cc3cc(OCc4ccccc4CC(=O)O)ccc3o2)n1,,33 µM (active)
CCO[Si](CCCNC(N)=O)(OCC)OCC,inactive,
Cc1ccc(C(C)C)cc1,inactive,
Oc1ccc2ccccc2c1,inactive,
c1ccc2n[nH]nc2c1,inactive,
CN1C(=O)CC[C@H]1c1cccnc1,inactive,
CCCCOC(=O)c1ccc(O)cc1,inactive,
CC/C(=C(/CC)c1ccc(O)cc1)c1ccc(O)cc1,,28 µM (active)
Cc1ncc(CO)c(CO)c1O,inactive,
CN(C[C@@H](CC[N+]12CCC(C3CCCCC3)(CC1)CC2)c1ccc(Cl)c(Cl)c1)C(=O)c1cc(C(F)(F)F)cc(C(F)(F)F)c1,,11.2 µM (active)
Oc1ccccc1,inactive,
O=C(O)c1ccccc1C(=O)OCc1ccccc1,inactive,
CC(O)CC(C)(C)O (stereo not given),inactive,
C[C@]12CC[C@@H]3c4ccc(O)cc4CC[C@H]3[C@@H]1CCC2=O,inactive,
O=C1CCC(C2CCCCC2)CC1,inactive,

SMILES,outcome,AC50
CCCCCCCC[Si](OCC)(OCC)OCC,inactive,
Cc1cccc2ccccc12,inactive,
CC(C)(c1cc(Br)c(O)c(Br)c1)c1cc(Br)c(O)c(Br)c1,,5.97 µM (active)
CCCCCCCCCC(=O)O,inactive,
CCN(Cc1cccnc1)C(=O)c1cccc(Cl)c1[C@]1(C)C(=O)N(Cc2ccc(OC)cc2OC)c2ccc(Cl)cc21,inactive,
NC(=O)c1nc(-c2cccc(-c3cc(F)ccc3OCC(F)(F)C(F)(F)F)c2)n[nH]1,,41.2 µM (active)
CC1=CC(=O)/C(=C(/C)O)C(=O)O1,inactive,
O=C(O)Cn1c(=O)n(Cc2ccc(Br)cc2F)c(=O)c2ccc(Cl)cc21,inactive,
CCCCCCCCOc1ccc(C(=O)c2ccccc2)c(O)c1,inactive,
O=c1ccc2ccccc2o1,inactive,
CC[C@@H]1C[C@H](N(Cc2cc(C(F)(F)F)cc(C(F)(F)F)c2)C(C)=O)c2cc(C(F)(F)F)ccc2N1C(=O)OC(C)C,inactive,
Cc1cc2c(cc1C(F)(F)F)N(C(=O)Nc1ccc(Oc3cccnc3C)nc1)CC2,,15.5 µM (active)
O=C(Nc1ccc(Cl)cc1)Nc1ccc(Cl)c(Cl)c1,inactive,
COc1cccc([C@H](O)C2CCN(CCc3ccc(F)cc3)CC2)c1OC,inactive,
CN(C)c1ccc(C(=C2C=CC(=[N+](C)C)C=C2)c2ccc(N(C)C)cc2)cc1,,2.54 µM (active)
CCCCCCCCN(C)CCCCCCCC,inactive,
O=C=NCCCCCCN=C=O,inactive,
C[C@]12CC[C@@H]3c4ccc(O)cc4CC[C@H]3[C@@H]1CC[C@H]2O,inactive,
COCC(C)OCC(C)OCC(C)O (stereo not given),inactive,
c1ccc(C[n+]2cccc3ccccc32)cc1,inactive,
